We go through eight compounds from PubChem BioAssay (NCI).

Test systems include HCT-15 colon; HT29 colon; SNB-75 CNS; SNB-19 CNS; U251 CNS; PC-3 prostate; SK-MEL-5 melanoma; UACC-62 melanoma; LOX IMVI melanoma; SK-MEL-28 melanoma; SK-MEL-2 melanoma; EKVX NSCLC; SN12C renal; UO-31 renal; TK-10 renal; ACHN renal; CAKI-1 renal; A498 renal; CCRF-CEM leukemia; MOLT-4 leukemia.
Assay in all cases: NCI-60 one-dose screen, 48 h (100 = growth as untreated, 0 = no growth, -100 = all killed)
What all share (details): 10 µM unless noted

Structures are written as SMILES. The panel holds about 83,000 compounds, 20% with a hit somewhere; the sample as a whole holds those more often.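 Step 1: grow cells in 96-well plates. Step 2: add test compound at a single concentration. Step 3: incubate 48 h. Step 4: record percent growth.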 A number with no mark means an inactive call. Calls of active or inactive are those of the source. The calls were made as follows: active = growth percent below 10; inactive = the rest.

Turning to `CCCCCCCCCCCCCCCCCCOc1ccccc1CC(=O)NCC[N+](C)(C)C`, the growth with HCT-15 colon was 87.4%; with HT29 colon it was 12.5%; in the assay on SNB-75 CNS it was 22.9%; in the assay on SNB-19 CNS it was 12.5%; in the assay on U251 CNS, -58.5% (active); in the assay with PC-3 prostate, -33% (active). Further, the growth in the assay with SK-MEL-5 melanoma was 63.7%; in the assay with UACC-62 melanoma, 42%; in the assay with LOX IMVI melanoma, 33.4%; in the assay on SK-MEL-28 melanoma, 80.1%; with SK-MEL-2 melanoma it was 68.8%; in the assay with EKVX NSCLC it was 89.3%. The growth was 23.5% in the assay on SN12C renal; 80.2% with UO-31 renal; -21.4% (active) in the assay on TK-10 renal; 78.3% in the assay with ACHN renal; 18.7% in the assay on CAKI-1 renal; 65.6% in the assay on A498 renal. Besides, the growth was -5.38% (active) in the assay on CCRF-CEM leukemia and 17.1% in the assay with MOLT-4 leukemia.
Turning to `CC1=C2[C@@H](CC1)[C@]1(C)O[C@@](C3CCNCC3)(C[C@H]1OC(=O)CO)[C@H]2OC(=O)/C=C/c1ccccc1`, the growth in the assay with HCT-15 colon was 93.4%; with HT29 colon, 43.2%; in the assay with SNB-75 CNS it was 68.9%; with SNB-19 CNS it was 90.6%; in the assay on U251 CNS, 44.3%; with PC-3 prostate it was 66.6%. For the same compound, the growth in the assay on SK-MEL-5 melanoma is 94.8%; in the assay with UACC-62 melanoma, 93.3%; with LOX IMVI melanoma it was 87.1%; in the assay with SK-MEL-28 melanoma, 94.1%; in the assay with SK-MEL-2 melanoma it was 106%; in the assay with EKVX NSCLC, 91.8%. In addition, the growth in the assay with SN12C renal was 53.1%; in the assay with UO-31 renal it was 60.1%; with TK-10 renal, 97.3%; in the assay with ACHN renal it was 47%; in the assay with CAKI-1 renal, 49.1%; in the assay with A498 renal, 9.48% (active). The growth is 78.9% in the assay on CCRF-CEM leukemia and 78.1% with MOLT-4 leukemia.
Turning to `C#CCOc1ccc2nc(CCl)c(Cl)c(Nc3cccc(C(F)(F)F)c3)c2c1`, the growth in the assay with HCT-15 colon was 36.3%; in the assay on HT29 colon it was 75.6%; in the assay with SNB-75 CNS, 70.5%; with SNB-19 CNS, 98.5%; with U251 CNS it was 77.3%; in the assay on PC-3 prostate, 85.1%. In addition, the growth was 58.2% in the assay with SK-MEL-5 melanoma; 71.2% with UACC-62 melanoma; -1.15% (active) in the assay on LOX IMVI melanoma; 108% in the assay on SK-MEL-28 melanoma; 84.4% in the assay with SK-MEL-2 melanoma; 91.1% with EKVX NSCLC. For the same compound, the growth in the assay on SN12C renal is 68.6%; with UO-31 renal, 51.8%; in the assay with TK-10 renal, 89.8%; in the assay on ACHN renal, 52.1%; in the assay on CAKI-1 renal, 77%; with A498 renal, 104%. Besides, the growth with CCRF-CEM leukemia was 20.9%; in the assay on MOLT-4 leukemia, 29.5%.
Turning to `CS(=O)(=O)Nc1cc(-c2ccc3ncnc(Nc4ccc5c(cnn5Cc5ccncc5)c4)c3c2)cnc1Cl`, the growth with HCT-15 colon was 92.3%; in the assay with HT29 colon it was 64.8%; with SNB-75 CNS, 8.94% (active); in the assay on SNB-19 CNS, 60%; with U251 CNS, 52.7%; with PC-3 prostate it was 57.7%. In addition, the growth was 52.5% in the assay on SK-MEL-5 melanoma; 32.5% in the assay on UACC-62 melanoma; 22% in the assay on LOX IMVI melanoma; 32.5% in the assay with SK-MEL-28 melanoma; -0.132% (active) in the assay on SK-MEL-2 melanoma; 75.9% in the assay with EKVX NSCLC. Moreover, the growth with SN12C renal was 54.7%; in the assay with UO-31 renal, 57.5%; with TK-10 renal it was 39.1%; in the assay with ACHN renal, 89.9%; with CAKI-1 renal it was 40.7%; with A498 renal it was 2.83% (active). Besides, the growth was 33.1% in the assay with CCRF-CEM leukemia and 57.1% in the assay on MOLT-4 leukemia.
Take `COc1ccc(/C=C(\C(=O)NCc2cccnc2)S(=O)(=O)c2ccccc2)cc1OC`: the growth in the assay with HCT-15 colon is 28.3%; with HT29 colon, 9.86% (active); with SNB-75 CNS, 54.2%; in the assay on SNB-19 CNS, 38.4%; with U251 CNS, 32.2%; with PC-3 prostate, 36.5%. For the same compound, the growth in the assay on SK-MEL-5 melanoma is 64.6%; in the assay on UACC-62 melanoma it was 34.9%; with LOX IMVI melanoma, 4.04% (active); in the assay on SK-MEL-28 melanoma, 34.6%; in the assay on SK-MEL-2 melanoma it was 54.6%; with EKVX NSCLC, 38.9%. Moreover, the growth in the assay with SN12C renal was 10.9%; with UO-31 renal it was 38.8%; in the assay on TK-10 renal, 46.4%; in the assay on ACHN renal, 52.8%; in the assay with CAKI-1 renal it was 36.1%; in the assay on A498 renal, 51%. Also, the growth was 9.07% (active) in the assay with CCRF-CEM leukemia and 39.3% in the assay on MOLT-4 leukemia.
Take `CC(C)=CC(=O)N[C@H]1CC[C@]2(C)C3CC[C@]4(C)C(C(C)N(C)C)=CCC4C3CCC2[C@H]1O` (stereo not given in full): the growth with HCT-15 colon was -36.5% (active); in the assay on HT29 colon it was 2.01% (active); with SNB-75 CNS, 65%; in the assay with SNB-19 CNS it was 100%; in the assay with U251 CNS, 51.5%; with PC-3 prostate, 37.7%. The growth with SK-MEL-5 melanoma was -76.1% (active); in the assay on UACC-62 melanoma, -25.1% (active); in the assay with LOX IMVI melanoma, -59.1% (active); in the assay on SK-MEL-28 melanoma, -72.5% (active); in the assay on SK-MEL-2 melanoma, 106%; with EKVX NSCLC, 57.7%. The growth in the assay with SN12C renal was 70.1%; with UO-31 renal, -48% (active); in the assay on TK-10 renal, 85.7%; in the assay on ACHN renal, 58.6%; with CAKI-1 renal, 79.4%; in the assay on A498 renal it was 66.1%. Moreover, the growth in the assay on CCRF-CEM leukemia was 13.4%; in the assay on MOLT-4 leukemia it was 48.1%.
For `Nc1ncnc2c1N=C(c1ccc(Cl)cc1)CC(c1cccc(Nc3ccnc4cc(Cl)ccc34)c1)N2` (stereo not given), the growth with HCT-15 colon is 21.1%; in the assay with HT29 colon it was 36.3%; with SNB-75 CNS it was 60.4%; in the assay with SNB-19 CNS, 79.6%; in the assay on U251 CNS it was 50%; with PC-3 prostate, 55.4%. Also, the growth in the assay on SK-MEL-5 melanoma is 61.9%; in the assay on UACC-62 melanoma, 81.2%; in the assay with LOX IMVI melanoma it was 45.5%; with SK-MEL-28 melanoma, 86.8%; in the assay on SK-MEL-2 melanoma it was 76.6%; in the assay on EKVX NSCLC it was 59.4%. For the same compound, the growth in the assay with SN12C renal is 67.1%; in the assay with UO-31 renal, 47.2%; in the assay on TK-10 renal it was 117%; with ACHN renal it was 84.2%; in the assay with CAKI-1 renal, 65.7%; in the assay with A498 renal, 51.1%. Besides, the growth in the assay on CCRF-CEM leukemia was 4% (active); in the assay on MOLT-4 leukemia, 12.3%.
For `CCOC(=O)c1ccc[nH]1`, the growth with HCT-15 colon was 93.9%; in the assay on HT29 colon, 106%; with SNB-75 CNS it was 84.2%; in the assay on SNB-19 CNS, 99.4%; with U251 CNS, 96.6%; in the assay on PC-3 prostate, 91.8%. Also, the growth is 98.4% with SK-MEL-5 melanoma; 103% with UACC-62 melanoma; 94.1% in the assay on LOX IMVI melanoma; 115% in the assay with SK-MEL-28 melanoma; 99.3% in the assay on SK-MEL-2 melanoma; 97.1% in the assay on EKVX NSCLC. In addition, the growth in the assay on SN12C renal was 105%; in the assay on UO-31 renal it was 91.8%; in the assay on TK-10 renal, 98.3%; in the assay on ACHN renal, 90.4%; in the assay with CAKI-1 renal it was 74.3%; in the assay with A498 renal it was 101%. Besides, the growth in the assay on CCRF-CEM leukemia was 92.1%; in the assay on MOLT-4 leukemia it was 102%.
